Results filed as inconclusive are left out. Calls of active or inactive are those of the source. Unless noted, calls follow the shape of the dose curve; as a rule, active = well fitted curve in the direction sought with a large enough effect in the repeat runs; inconclusive = weak or mixed curves; inactive = no such curve, though single readings can be large; an effect the other way counts as inactive or inconclusive.
Columns and labels:
[1] = qHTS assay to identify small molecule antagonists of the glucocorticoid receptor (GR) signaling pathway - cell viability counter screen (AID 720693); also: nearly all actives have a fitted effect of over 55% in size; also: potency is read from the fitted curve at half-maximal effect
[2] = qHTS assay for identifying genotoxic compounds that show differential cytotoxicity against isogenic chicken DT40 cell lines with known DNA damage response pathways - wild type cell line (AID 743012); also: nearly all actives have a fitted effect of over 60% in size; also: potency is read from the fitted curve at half-maximal effect
Procedure, shortened: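 Using parental DT40 (300 cells/well), compounds delivered in DMSO incubate 40 h at 37 C/5% CO2. CellTiter-Glo reagent then stands 30 min at room temperature, and luminescence gives cell viability.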

[3] = qHTS assay for identifying genotoxic compounds that show differential cytotoxicity against isogenic chicken DT40 cell lines with known DNA damage response pathways - Rev3 mutant cell line (AID 743014); also: nearly all actives have a fitted effect of over 55% in size; also: potency is read from the fitted curve at half-maximal effect
[4] = qHTS assay for identifying genotoxic compounds that show differential cytotoxicity against isogenic chicken DT40 cell lines with known DNA damage response pathways - Rad54/Ku70 mutant cell line (AID 743015); also: nearly all actives have a fitted effect of over 60% in size; also: potency is read from the fitted curve at half-maximal effect
[5] = qHTS assay to identify small molecule antagonists of the androgen receptor (AR) signaling pathway - cell viability counter screen (AID 743033; also: nearly all actives have a fitted effect of over 45% in size)
[6] = qHTS assay to identify small molecule antagonists of the androgen receptor (AR) signaling pathway using the MDA cell line - cell viability counter screen (AID 743041; also: nearly all actives have a fitted effect of over 45% in size)
Procedure, shortened: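 R1881-driven MDA-kb2 AR-luc cells, 3,000/well, were dosed with library compounds for 16 h; cell health came from CellTiter-Fluor fluorescence in the reporter wells.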

[7] = qHTS assay to identify small molecule antagonists of the thyroid receptor (TR) signaling pathway - cell viability counter screen (AID 743064); also: nearly all actives have a fitted effect of over 50% in size; also: potency is read from the fitted curve at half-maximal effect
Procedure, shortened: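 Compounds were tested on GH3.TRE-Luc cells in the presence of T3 at 1 nM final. Following 23.5 h at 37 °C, cell viability was quantified by CellTiter-Fluor.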

[8] = target: Estrogen receptor (Homo sapiens) (UniProt P03372); assay: qHTS assay to identify small molecule antagonists of the estrogen receptor alpha (ER-alpha) signaling pathway (AID 743069; active = well fitted curve in the direction sought with a large enough effect in the signal ratio in the repeat runs, not every such curve was filed as active; the % refers to the signal ratio)
Procedure, shortened: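 Compound effects are measured against 17beta-estradiol stimulation in HEK293 cells with a UAS-controlled beta-lactamase reporter for ER-alpha. Exposure lasts 18 hr at 37C; LiveBLAzer B/G FRET substrate follows for 2 hr at room temperature.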

[9] = target: Estrogen receptor (Homo sapiens) (UniProt P03372); assay: qHTS assay to identify small molecule agonists of the estrogen receptor alpha (ER-alpha) signaling pathway (AID 743075; calls by dose curve)
[10] = target: Estrogen receptor (Homo sapiens) (UniProt P03372); assay: qHTS assay to identify small molecule agonists of the estrogen receptor alpha (ER-alpha) signaling pathway using the BG1 cell line (AID 743079); also: nearly all actives have a fitted effect of over 20% in size
[11] = qHTS assay to identify small molecule antagonists of the estrogen receptor alpha (ER-alpha) signaling pathway using the BG1 cell line (AID 743080; calls by dose curve;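 also: BG1 cells stimulated with 17beta-estradiol alongside compound; series mostly up to about 70 µM; nearly all actives have a fitted effect of over 25% in size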)
Procedure, shortened: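 Luciferase inhibition measured with ONE-Glo after 30 min at RT in BG1Luc4E2 cells given test compounds and 17beta-estradiol for 21.5 h at 37 C; CellTiter-Fluor viability read in the same wells beforehand.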

Aromatase (Homo sapiens) = Aromatase (Homo sapiens) (UniProt P11511); assay: qHTS assay to identify aromatase inhibitors (AID 743083); also: series mostly up to about 70 µM; nearly all actives have a fitted effect of over 55% in size
[12] = qHTS assay to identify small molecule antagonists of the thyroid receptor (TR) signaling pathway (AID 743065); also: nearly all actives have a fitted effect of over 55% in size; also: potency is read from the fitted curve at half-maximal effect
Procedure, shortened: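 Antagonism measured as loss of luciferase signal in GH3 cells stably carrying a TRE-luciferase reporter, co-treated with compound and T3 (1 nM final) for 23.5 h at 37 C. Viability was read in the same well by CellTiter-Fluor.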

[13] = qHTS assay to identify small molecule antagonists of the estrogen receptor alpha (ER-alpha) signaling pathway using the BG1 cell line - cell viability counter screen (AID 743081);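 also: compound given together with 17beta-estradiol as the ER stimulus; series mostly up to about 70 µM; nearly all actives have a fitted effect of over 45% in size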
[14] = tested on: thyroid hormone receptor (rat, GH3 cells); assay: qHTS assay to identify small molecule agonists of the thyroid receptor (TR) signaling pathway (AID 743066; calls by dose curve)
[15] = qHTS assay to identify small molecule antagonists of the estrogen receptor alpha (ER-alpha) signaling pathway - cell viability counter screen (AID 743074; calls by dose curve;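 also: HEK293 cells carrying ER-alpha-UAS-bla reporter stimulated with 17beta-estradiol; nearly all actives have a fitted effect of over 45% in size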)
[16] = target: Androgen receptor (Homo sapiens) (UniProt P10275); assay: qHTS assay to identify small molecule antagonists of the androgen receptor (AR) signaling pathway (AID 743035; active = well fitted inhibition curve with a large enough effect in the signal ratio in the repeat runs, not every such curve was filed as active; the % refers to the signal ratio)
Procedure, shortened: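 Using qHTS, AR-UAS-bla GripTite HEK293 cells received compound, then R1881, and were cultured 16 h at 37C/5% CO2 before a 2 h room-temperature LiveBLAzer B/G FRET substrate step and fluorescence measurement.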

[17] = target: Androgen receptor (Homo sapiens) (UniProt P10275); assay: qHTS assay to identify small molecule agonists of the androgen receptor (AR) signaling pathway using the MDA cell line (AID 743040; also: nearly all actives have a fitted effect of over 20% in size)
Procedure, shortened: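 After a 5 h incubation at 37C and 0% CO2, MDA-kb2 reporter cells were dosed with compounds in DMSO and kept 16 h under the same conditions. Luciferase activity was then read as luminescence with ONE-Glo.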

[18] = target: Androgen receptor (Homo sapiens) (UniProt P10275); assay: qHTS assay to identify small molecule antagonists of the androgen receptor (AR) signaling pathway using the MDA cell line (AID 743042; also: nearly all actives have a fitted effect of over 55% in size)
Procedure, shortened: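 Antagonist mode: compounds plus R1881 agonist added to MDA-kb2 AR-luc cells, incubated 16 h at 37C. Luciferase reporter luminescence quantified, with multiplexed CellTiter-Fluor readout for cell viability.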

[19] = target: Androgen receptor (Homo sapiens) (UniProt P10275); assay: qHTS assay to identify small molecule agonists of the androgen receptor (AR) signaling pathway (AID 743036; active = well fitted activation curve with a large enough effect in the signal ratio in the repeat runs, with a control signal flat, not every such curve was filed as active; the % refers to the signal ratio)
Procedure, shortened: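 Beta-lactamase under UAS control, stably integrated in HEK293 GripTite cells, reports receptor activation. After 16 h compound treatment, cells received FRET substrate for 2 h at room temperature before fluorescence reading.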

Measured: Potency

Androgen receptor (Homo sapiens), sequence (P10275 whole entry, looked up): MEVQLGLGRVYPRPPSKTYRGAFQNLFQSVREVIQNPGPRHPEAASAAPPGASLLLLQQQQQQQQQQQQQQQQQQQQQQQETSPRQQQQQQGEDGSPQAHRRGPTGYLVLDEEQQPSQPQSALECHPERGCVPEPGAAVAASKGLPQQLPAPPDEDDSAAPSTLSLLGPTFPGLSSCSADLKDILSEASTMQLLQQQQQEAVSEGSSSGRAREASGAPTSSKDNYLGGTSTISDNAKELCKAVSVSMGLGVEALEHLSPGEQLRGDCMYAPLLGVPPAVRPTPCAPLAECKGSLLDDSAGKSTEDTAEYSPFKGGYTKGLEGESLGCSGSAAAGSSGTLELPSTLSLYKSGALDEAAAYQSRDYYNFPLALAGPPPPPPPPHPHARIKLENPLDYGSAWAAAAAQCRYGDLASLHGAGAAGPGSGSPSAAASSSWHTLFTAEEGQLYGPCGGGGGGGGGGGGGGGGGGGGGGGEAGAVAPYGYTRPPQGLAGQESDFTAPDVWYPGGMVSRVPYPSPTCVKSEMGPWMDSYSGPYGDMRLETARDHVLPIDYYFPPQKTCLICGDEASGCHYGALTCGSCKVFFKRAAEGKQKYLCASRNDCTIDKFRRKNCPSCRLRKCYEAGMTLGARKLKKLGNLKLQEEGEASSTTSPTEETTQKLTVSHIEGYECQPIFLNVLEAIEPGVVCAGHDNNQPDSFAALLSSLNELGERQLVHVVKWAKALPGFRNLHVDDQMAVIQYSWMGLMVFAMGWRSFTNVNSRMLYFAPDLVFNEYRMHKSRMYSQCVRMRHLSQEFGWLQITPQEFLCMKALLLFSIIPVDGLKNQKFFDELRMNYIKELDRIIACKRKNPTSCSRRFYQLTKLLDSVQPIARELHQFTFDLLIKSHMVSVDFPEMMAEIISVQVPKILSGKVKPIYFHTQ
Estrogen receptor (Homo sapiens), sequence (P03372 whole entry, looked up): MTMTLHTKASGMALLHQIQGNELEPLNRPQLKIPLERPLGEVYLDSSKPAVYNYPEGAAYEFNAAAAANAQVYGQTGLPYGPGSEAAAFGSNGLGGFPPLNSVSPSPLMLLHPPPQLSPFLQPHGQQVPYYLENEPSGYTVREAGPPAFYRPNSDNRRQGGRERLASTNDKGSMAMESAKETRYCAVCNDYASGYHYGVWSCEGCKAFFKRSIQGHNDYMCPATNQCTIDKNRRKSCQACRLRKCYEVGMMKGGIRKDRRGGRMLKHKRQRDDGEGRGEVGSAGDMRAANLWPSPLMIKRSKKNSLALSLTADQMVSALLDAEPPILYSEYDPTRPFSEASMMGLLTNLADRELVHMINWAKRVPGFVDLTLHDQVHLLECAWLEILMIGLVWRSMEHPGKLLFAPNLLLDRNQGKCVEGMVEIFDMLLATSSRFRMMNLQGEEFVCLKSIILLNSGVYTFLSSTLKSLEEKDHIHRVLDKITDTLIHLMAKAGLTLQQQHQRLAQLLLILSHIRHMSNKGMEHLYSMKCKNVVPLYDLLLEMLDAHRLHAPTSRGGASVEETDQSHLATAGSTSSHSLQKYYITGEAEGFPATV
Aromatase (Homo sapiens), sequence (P11511 whole entry, looked up): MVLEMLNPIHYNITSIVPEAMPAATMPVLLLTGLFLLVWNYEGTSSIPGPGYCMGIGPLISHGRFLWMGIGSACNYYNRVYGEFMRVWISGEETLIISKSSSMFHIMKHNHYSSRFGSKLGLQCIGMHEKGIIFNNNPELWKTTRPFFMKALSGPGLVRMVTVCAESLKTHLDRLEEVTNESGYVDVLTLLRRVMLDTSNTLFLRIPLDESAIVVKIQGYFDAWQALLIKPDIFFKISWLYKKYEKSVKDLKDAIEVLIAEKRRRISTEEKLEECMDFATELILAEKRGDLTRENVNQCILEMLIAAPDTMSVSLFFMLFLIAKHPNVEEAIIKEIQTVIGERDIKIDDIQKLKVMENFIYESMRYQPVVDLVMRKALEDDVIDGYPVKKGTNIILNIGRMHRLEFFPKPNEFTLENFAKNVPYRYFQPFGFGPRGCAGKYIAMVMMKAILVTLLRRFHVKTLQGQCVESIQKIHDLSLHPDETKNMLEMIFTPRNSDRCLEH

CO[C@@H]1[C@@H](O[C@@H]2O[C@H](C)[C@@H](O[C@H]3C[C@@](C)(O)[C@@H](O)[C@H](C)O3)[C@H](N(C)C)[C@H]2O)[C@@H](CC=O)C[C@@H](C)[C@@H](O[C@@H]2CC[C@H](N(C)C)[C@@H](C)O2)/C=C/C=C/C[C@@H](C)OC(=O)C[C@H]1OC(C)=O
inactive: [1] | [5] | [6] | [8] | [9] | [10] | [11] | Aromatase (Homo sapiens)
active: [2] 8.41 µM | [3] 6.68 µM | [4] 7.5 µM | [7] 26.6 µM

CC1(COc2ccc(CC3SC(=O)NC3=O)cc2)CCCCC1 (stereo not given)
inactive: [5] | [9] | [13]
active: [1] 23.9 µM | [2] 10.6 µM | [3] 23.7 µM | [4] 11.9 µM | [7] 23.7 µM | [12] 11.9 µM

CCCCCCCCCCCCCCCCN
not listed: [7] | [12] | [16] | [17] | [18] | [19]
inactive: all other assays above

O=C1c2ccccc2C(=O)c2c1ccc(O)c2O
inactive: [1] | [2] | [3] | [4] | [5] | [7] | [12] | [14] | [15] | [13] | Aromatase (Homo sapiens)

CCOc1ccccc1O
inactive: [1] | [2] | [3] | [4] | [5] | [7] | [14] | [15] | [13] | Aromatase (Homo sapiens)

CC(=O)Nc1ccccc1O
inactive: [1] | [2] | [3] | [4] | [5] | [6] | [7] | [14] | [15] | [13] | Aromatase (Homo sapiens)

CCc1ccc(C(=O)C(C)CN2CCCCC2)cc1 (stereo not given)
active: [2] 11.9 µM | [3] 11.9 µM | [4] 16.8 µM
inactive: [1] | [5] | [7] | [14] | [15] | [13] | Aromatase (Homo sapiens)

CC(C)Cc1nccs1
inactive: [1] | [2] | [3] | [4] | [5] | [6] | [7] | [14] | [15] | [13] | Aromatase (Homo sapiens)

O=C(O)COCC(=O)O
inactive: [1] | [2] | [3] | [4] | [5] | [6] | [7] | [14] | [13] | Aromatase (Homo sapiens)

NC(=O)c1ccccc1C(N)=O
not listed: [5] | [19]
inactive: all other assays above

COc1cccc([C@H](O)C2CCN(CCc3ccc(F)cc3)CC2)c1OC
active: [2] 27.3 µM | [3] 1.72 µM | [4] 4.33 µM
not listed: [7] | [12] | [16] | [17] | [18] | [19]
inactive: all other assays above

Clc1nc2ccccc2nc1Cl
not listed: [7] | [11] | [16] | [17] | [18] | [19]
inactive: all other assays above

COc1ccc(/C=C/S(=O)(=O)NC(=O)c2ccc(C)cc2Cl)cc1
inactive: [1] | [2] | [3] | [4] | [5] | [6] | [7] | [13] | Aromatase (Homo sapiens)

CC1=C(C)C(=O)C(C(CCCCCC(=O)O)c2ccccc2)=C(C)C1=O (stereo not given)
not listed: [7] | [11] | [12] | [16] | [17] | [18] | [19]
inactive: all other assays above

C[C@H]1C[C@H]2[C@@H]3CCC4=CC(=O)C=C[C@]4(C)[C@@]3(F)[C@@H](O)C[C@]2(C)[C@@]1(O)C(=O)COP(=O)(O)O
not listed: [7] | [8] | [11] | [16] | [17] | [18] | [19]
inactive: all other assays above

CCCCCCCCCC(C)C=O (stereo not given)
inactive: [1] | [2] | [3] | [4] | [5] | [6] | [7] | [14] | [15] | [13] | Aromatase (Homo sapiens)

NC(=O)c1ccccc1
not listed: [5]
inactive: all other assays above

CC(C(=O)O)c1ccc(/C=C2\CCCCC2=O)cc1 (stereo not given)
inactive: [1] | [2] | [3] | [4] | [5] | [6] | [12] | [14] | [15] | [13] | Aromatase (Homo sapiens)

Source: PubChem BioAssay (Tox21)
